The whole screen tested about 310,000 compounds, of which about 14,000 (4.5%) showed an effect of 50% or more. Effects have a minus sign here. What follows is part of a selection rich in strong results, with near analogues and random picks from the rest.
What follows are compounds tested against human ether-à-go-go-related gene (hERG) potassium channel (human, UniProt Q12809) (assay: primary screen, population patch clamp on CHO cells stably expressing hERG; higher = less effect of the substance).
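Further: peak tail current of the secondary pulse compared with the same well before compound.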

human ether-à-go-go-related gene (hERG) potassium channel, sequence (Q12809 whole entry, looked up): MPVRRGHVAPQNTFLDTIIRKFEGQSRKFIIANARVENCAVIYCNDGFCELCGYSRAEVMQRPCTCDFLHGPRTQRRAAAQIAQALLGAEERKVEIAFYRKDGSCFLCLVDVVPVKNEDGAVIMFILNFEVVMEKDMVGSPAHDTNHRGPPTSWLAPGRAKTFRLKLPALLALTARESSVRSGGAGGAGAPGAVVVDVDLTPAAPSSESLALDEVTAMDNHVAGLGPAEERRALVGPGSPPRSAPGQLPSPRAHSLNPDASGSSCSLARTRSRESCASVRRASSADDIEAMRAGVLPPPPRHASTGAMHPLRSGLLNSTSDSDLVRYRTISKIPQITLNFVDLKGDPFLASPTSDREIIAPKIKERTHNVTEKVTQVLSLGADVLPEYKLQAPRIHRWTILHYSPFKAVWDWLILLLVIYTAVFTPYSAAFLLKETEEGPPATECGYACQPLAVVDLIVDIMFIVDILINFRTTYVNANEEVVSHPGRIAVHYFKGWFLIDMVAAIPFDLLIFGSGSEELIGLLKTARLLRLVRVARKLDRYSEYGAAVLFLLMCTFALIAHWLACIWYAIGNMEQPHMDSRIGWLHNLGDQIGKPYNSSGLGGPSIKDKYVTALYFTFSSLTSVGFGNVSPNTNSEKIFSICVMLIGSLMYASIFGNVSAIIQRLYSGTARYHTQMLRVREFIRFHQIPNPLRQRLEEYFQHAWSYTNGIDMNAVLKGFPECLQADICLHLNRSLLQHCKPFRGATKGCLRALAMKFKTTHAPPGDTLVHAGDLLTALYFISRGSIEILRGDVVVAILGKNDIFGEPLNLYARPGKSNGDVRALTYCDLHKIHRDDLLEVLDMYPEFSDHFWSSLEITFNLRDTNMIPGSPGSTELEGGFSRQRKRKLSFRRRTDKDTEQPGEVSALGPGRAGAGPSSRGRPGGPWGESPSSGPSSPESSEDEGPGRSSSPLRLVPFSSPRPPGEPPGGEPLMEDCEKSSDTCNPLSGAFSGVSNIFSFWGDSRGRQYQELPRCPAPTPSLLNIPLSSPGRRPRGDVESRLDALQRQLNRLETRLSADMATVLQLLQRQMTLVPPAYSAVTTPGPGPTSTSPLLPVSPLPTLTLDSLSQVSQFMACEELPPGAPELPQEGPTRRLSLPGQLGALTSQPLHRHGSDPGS

| SMILES | hERG current change (%, negative = inhibition) at 10uM [%] |
| --- | --- |
| Cc1ccc2c(c1)N(C(=O)CCC(=O)NCCCN1CCN(C)CC1)CCO2 | -5.06 |
| COc1ccccc1N1CCN(C(=O)c2cccc(N3C(=O)C4C5C=CC(C5)C4C3=O)c2)CC1 (stereo not drawn) | 5.22 |
| CCOC(=O)C(Cc1ccc(OC)c([N+](=O)[O-])c1)NC(=O)CCC(=O)Nc1ccc(C)cc1 (stereo not drawn) | -26.2 |
| Cc1ccsc1C(=O)C1CCCN(Cc2cc3ccccc3o2)C1 (stereo not drawn) | -23.7 |
| O=C(c1ccccc1)N1N=C(c2ccccc2)CC1c1ccccc1[N+](=O)[O-] (stereo not drawn) | 13.4 |
| COc1ccc(C(=O)NC2CC3CCCC(C2)N3Cc2ccccc2)cc1OC (stereo not drawn) | -23.6 |
| CC1C(=O)N2CCCc3cc(S(=O)(=O)N4CCN(c5ccc(F)cc5)CC4)cc1c32 (stereo not drawn) | -50.3 |
| OC(CN1CC=C(c2ccccc2)CC1)c1ccccc1 (stereo not drawn) | -33 |
| O=C(O)c1ccc(Oc2ccc(S(=O)(=O)c3ccc(C(=O)O)c(C(=O)O)c3)cc2)cc1 | 9.42 |
| Cc1ccc(C(=O)N/C(=C/c2ccccc2)C(=O)NCc2ccncc2)cc1 | -65.2 |
| Cc1ccc(-n2c(N)c(C(=O)NCc3cccnc3)sc2=S)cc1 | 23.5 |
| COc1ccccc1NC(=O)CSc1ccc2nnc(-c3ccncc3)n2n1 | -31.3 |
| CC1(C)CC(=O)CC2(C1)NCC(c1ccccc1Cl)c1c2[nH]c2ccccc12.Cl (stereo not drawn) | -51.4 |
| CCc1c(C)nc2c(OC)cccc2c1Cl | -2.25 |
| O=C(c1cccc(Cl)c1)C1CCCN(C(=O)c2ccc3c(c2)OCO3)C1 (stereo not drawn) | -34.1 |
| CN(C)c1ccc(C2C3C(=O)NC(=O)C3ON2c2ccc(Cl)cc2)cc1 (stereo not drawn) | -64 |
| O=C(c1ccc(F)cc1)N1CCC2(CC1)OCCO2 | 19 |
| CC1CCCC(C)N1CCCNC(=O)C(=O)Nc1ccc2nc3n(c(=O)c2c1)CCCCC3 (stereo not drawn) | 16.8 |
| COc1ccc(CN(C(=O)c2ccc(CN3CCOCC3)o2)C(C(=O)NCC2CCCO2)c2ccc(F)cc2)cc1 (stereo not drawn) | -4.38 |
| Cc1ccc(-n2nc(C(=O)NN)c(C)c(C#N)c2=O)cc1Cl | 14.5 |
| FC(F)(F)c1cc(-c2ccccc2)nc2ncnn12 | 7.8 |

| SMILES | hERG current change (%, negative = inhibition) at 10uM [%] |
| --- | --- |
| CCN(CC)c1ccc(CN2CCCCCC2)cc1 | -20.4 |
| COc1ccc(OCCN(C)Cc2ccccc2)cc1 | -41.9 |
| COc1ccc(-n2c(C)cc(/C=C/c3nc(O)c([N+](=O)[O-])c(=O)[nH]3)c2C)cc1 | 3.06 |
| CCOc1ccc(C(CCc2ccccc2)NC(=O)c2ccccc2)cc1OCC (stereo not drawn) | -19.1 |
| CCCCc1nc2ccccc2n1CC(=O)NN | 16.3 |
| COC(=O)CCC(=O)Nc1ccccc1C(=O)Nc1ccccc1 | 9.16 |
| Cc1ccc(S(=O)(=O)N2CCCCCC2)cc1C(=O)NCc1ccccn1 | -14.8 |
| COc1ccccc1CN(C)C(=O)c1ccc(COc2ccccc2)cc1 | 6.77 |
| Cc1ccc(NC(=O)/C(=C\c2cccnc2)NC(=O)c2ccccc2)cc1 | -46 |
| CCc1ccc(-c2cn3c(n2)SCC3)cc1 | 4.12 |
| Cn1cccc1-c1nc2ccccc2n1Cc1ccccc1 | -29.1 |
| OCC(Cc1ccccc1)Nc1c2ccccc2nc2ccccc12 (stereo not drawn) | -71.2 |
| COc1ccc(C(C(N)=O)c2ncc(C(F)(F)F)cc2Cl)cc1 (stereo not drawn) | 4.78 |
| CCCc1[nH]n(-c2nc3ccccc3s2)c(=O)c1C=NCCCOC | -57.2 |
| COCCNC(=S)N/N=C(\C)c1ccc(-n2ccnc2)cc1 | -66.2 |
| O=C(C1CC1)N1CCN(c2ccc([N+](=O)[O-])cc2)CC1 | -61.8 |
| CCOc1ccc(S(=O)(=O)N2CCC(C(=O)NCCN3CCOCC3)CC2)cc1C | 1.77 |
| CC1(C(=O)N2CCN(c3ccccc3)CC2)CC1(Cl)Cl (stereo not drawn) | 6.47 |
| CCN1CCN(CC(O)COc2ccc3c(c2)CCC3)CC1.Cl (stereo not drawn) | 5.59 |
| CN(C)CCCNC(=O)c1ccc(-c2ccccc2)cc1 | -36.7 |
| COc1ccc(-c2[nH]n(-c3ccc([N+](=O)[O-])cc3)c(=O)c2C=NCCN2CCNCC2)cc1 | -4.9 |

Source: PMC4336329 (PLoS ONE, 2015)
